The text below walks through data of PubChem BioAssay (Tox21).

Each structure is given as a SMILES string. Inconclusive results are not listed. A call without a number means that no potency is given here. Activity calls are given as the source filed them. Calls come from the whole dose curve; as a rule, active = well fitted activation curve with a large enough effect in the repeat runs; inconclusive = weak or mixed curves; inactive = no such curve, though single readings can be large or run the other way.
Potency is the fitted concentration of half-maximal effect.

Sequence of Aryl hydrocarbon receptor (Homo sapiens) (P35869 whole entry, looked up): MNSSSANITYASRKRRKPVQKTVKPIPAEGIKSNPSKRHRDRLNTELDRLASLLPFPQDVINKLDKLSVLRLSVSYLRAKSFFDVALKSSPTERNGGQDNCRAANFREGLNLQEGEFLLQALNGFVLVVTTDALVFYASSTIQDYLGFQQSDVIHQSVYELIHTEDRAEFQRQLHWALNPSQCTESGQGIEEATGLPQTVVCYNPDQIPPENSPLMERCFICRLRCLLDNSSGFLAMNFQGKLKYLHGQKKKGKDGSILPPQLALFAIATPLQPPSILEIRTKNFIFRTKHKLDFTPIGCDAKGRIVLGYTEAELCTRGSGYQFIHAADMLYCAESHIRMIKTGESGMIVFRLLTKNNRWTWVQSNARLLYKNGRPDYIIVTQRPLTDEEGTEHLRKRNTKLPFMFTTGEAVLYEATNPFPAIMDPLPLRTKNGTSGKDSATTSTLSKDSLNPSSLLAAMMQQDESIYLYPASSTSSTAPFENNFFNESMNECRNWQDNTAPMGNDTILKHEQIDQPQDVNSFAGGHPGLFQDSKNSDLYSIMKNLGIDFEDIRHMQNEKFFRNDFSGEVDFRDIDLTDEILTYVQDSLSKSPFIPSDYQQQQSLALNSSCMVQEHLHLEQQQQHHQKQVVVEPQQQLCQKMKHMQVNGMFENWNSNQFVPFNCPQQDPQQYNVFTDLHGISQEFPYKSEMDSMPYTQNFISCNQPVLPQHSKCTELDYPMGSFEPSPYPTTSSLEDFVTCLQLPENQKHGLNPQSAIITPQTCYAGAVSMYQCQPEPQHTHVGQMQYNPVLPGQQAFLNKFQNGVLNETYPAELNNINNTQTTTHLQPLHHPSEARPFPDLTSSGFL

For the assay, the target named is Aryl hydrocarbon receptor (Homo sapiens) (UniProt P35869). The assay is described as follows: qHTS assay to identify small molecule that activate the aryl hydrocarbon receptor (AhR) signaling pathway (AID 743085).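 For activation: HG2L7.5c1 human HepG2 liver cells with stably integrated DRE-driven firefly reporter.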 Note: nearly all actives have a fitted effect of over 15% in size. The following applies: HepG2 AhR-luc (HG2L7.5c1), luciferase, 24 h; series mostly up to 70.3 µM. From the text:
U.S. Tox21 Program National Center for Advancing Translational Sciences [NCATS] NIH Chemical Genomics Center [NCGC] U.S. Environmental Protection Agency [EPA] National Institutes of Environmental Health Sciences [NIEHS] National Toxicology Program [NTP] U.S. Food and Drug Administration [FDA] Tox21 Assay overview: The Aryl hydrocarbon Receptor (AhR), a member of the family of basic helix-loop-helix transcription factors, is crucial to adaptive responses to environmental changes. AhR mediates cellular responses to environmental pollutants such as aromatic hydrocarbons through induction of phase I and II enzymes but also interacts with other nuclear receptor signaling pathways. A cell based HepG2-AhR-luc assay (HG2L7.5c1 cell line, developed by Dr. Michael S. Denison, University of California at Davis, was used to assess the activation of AhR. HepG2 (human hepatocellular carcinoma) cells were stably transfected with an Ah receptor-responsive firefly luciferase reporter gene plasmid containing 20 dioxin responsive elements and luciferase reporter gene. Increased luciferase activity can be used to identify the compounds that induce AhR activation.
Tox21 Assay Protocol Summary: 4000 cells in 5 uL/well were dispensed into white wall/solid bottom 1536-well plates using a Multidrop Combi (Thermo Fisher Scientific Inc., Waltham, MA) dispenser. After the assay plates were incubated at 37C for 5 h, 23 nL of compound or DMSO vehicle was transferred to the assay plates by a pintool station (Kalypsys, San Diego, CA). The plates were incubated at 37C for 24 hr. After 1 ul/well of CellTiter-Fluor reagent (Promega, Madison, WI) was added into the assay plates using a Flying Reagent Dispenser (FRD) (Aurora Discovery, CA), the assay plates were incubated at 37C for 30 min. The fluorescence intensity in the plates was measured using a ViewLux plate reader (PerkinElmer, Shelton, CT), followed by the addition of 4 uL of ONE-Glo Luciferase Assay reagent (Promega) using an FRD (Aurora Discovery). After the assay plates were incubated at room temperature for 30 min, luminescence intensity was measured using a ViewLux plate reader (Perkin Elmer).
For the molecule `CNCCO`, the Potency result is “inactive”.
The value for `NS(=O)(=O)Cc1noc2ccccc12` was “inactive”; that for `C1CCC2(CCCCO2)OC1` was “inactive”.
Next, `CC(C)C1CCC(O)CC1` (stereo not given): “inactive”; `Cc1ccc(-c2ncc(Cl)cc2-c2ccc(S(C)(=O)=O)cc2)cn1`: “inactive”.
The value for `c1ccc2sc(SN3CCOCC3)nc2c1` was 23.7 µM (active).
With `CCNS(=O)(=O)c1ccc(C)cc1`, the Potency entry is “inactive”.
The value for `CC[N+](CC)(CC)CCOc1cccc(OCC[N+](CC)(CC)CC)c1OCC[N+](CC)(CC)CC` was “inactive”; that for `CC(C#N)(CCC(=O)O)N=NC(C)(C#N)CCC(=O)O` (stereo not given) was “inactive”; that for `CCN[C@@H]1C[C@H](N)[C@@H](OC2OC(CN)=CCC2N)[C@H](O)[C@H]1O[C@H]1OC[C@](C)(O)[C@H](NC)[C@H]1O` (stereo not given in full) was “inactive”.
`CN(C)C(=O)Oc1cccc([N+](C)(C)C)c1`: the Potency entry was “inactive”.
The value for `Nc1ccn([C@@H]2O[C@H](CO)[C@@H](O)C2(F)F)c(=O)n1` was “inactive”.
Take `CC1(C)[C@@H]2CC[C@@]1(C)[C@H](O)C2`: the Potency result was “inactive”.
The value for `CC1OC1C1CCC2(C)OC2C1` (stereo not given) was “inactive”.
Next, `C[C@H]1C[C@H]2[C@@H]3CCC4=CC(=O)C=C[C@]4(C)[C@H]3C(=O)C[C@]2(C)[C@@]1(O)C(=O)CO`: “inactive”; `CO/N=C(\C(=O)N[C@@H]1C(=O)N2C(C(=O)O)=C(CSc3nc(=O)c(O)nn3C)CS[C@H]12)c1csc(N)n1`: “inactive”.
As for `CCCc1ncc(C[n+]2ccccc2C)c(N)n1`, the Potency entry was “inactive”.
The value for `CC(C)CC(C)(N)C#N` (stereo not given) was “inactive”; that for `CC1(C)OC[C@@H](COC(=O)CCc2ccc(OC[C@@H](O)CNCCNC(=O)N3CCOCC3)cc2)O1` was “inactive”.
Next, `Cc1nc2ccc(CN(C)c3ccc(C(=O)N[C@@H](CCC(=O)O)C(=O)O)s3)cc2c(=O)[nH]1`: “inactive”; `c1ccc(CCc2ccccc2)cc1`: “inactive”; `CCCCCCCCCCCCCCC(=O)O`: “inactive”.
The value for `O=C(O)CNC(=O)c1ccccc1` was “inactive”; that for `CCC(=O)OCc1ccccc1` was “inactive”; that for `CCOC(=O)OC(C)OC1=C(C(=O)Nc2ccccn2)N(C)S(=O)(=O)c2ccccc21` (stereo not given) was “inactive”.
For the molecule `CCCCN(CCC(=O)OCC)C(C)=O`, the Potency entry is “inactive”.
The value for `C[C@@H]1CCC[C@H](C)N1` was “inactive”.
For `COc1ccc2cc1Oc1cc3c(cc1OC)CC[N+](C)(C)[C@H]3Cc1ccc(cc1)Oc1c(OC)c(OC)cc3c1[C@@H](C2)[N+](C)(C)CC3`, the Potency entry is “inactive”.
Next, `C1CCC2=NCCCN2CC1`: “inactive”; `COc1cccc(OC)c1C(=O)N[C@@H]1C(=O)N2[C@@H]1SC(C)(C)[C@@H]2C(=O)O`: “inactive”; `CCCCCC(C)N` (stereo not given): “inactive”.
The value for `[Ca+2]` was “inactive”; that for `O=C(O)CCSCCC(=O)O` was “inactive”; that for `CNC(=O)Nc1ccc(Cl)c(Cl)c1` was 54.5 µM (active).
The value for `CC(C)CCCO` was “inactive”.
Take `Nc1ccn([C@@H]2O[C@H](CO)[C@@H](O)C2O)c(=O)n1` (stereo not given in full): the Potency entry is “inactive”.
The value for `CO[Si](C)(OC)c1ccccc1` was “inactive”; that for `CC(C)=CCC/C(C)=C/C#N` was “inactive”.
Next, `Clc1cc(Cl)cc(Cl)c1`: “inactive”; `Cc1ccc(C(=O)Nc2ccc(S(=O)(=O)O)c3cc(S(=O)(=O)O)cc(S(=O)(=O)O)c23)cc1NC(=O)c1cccc(NC(=O)Nc2cccc(C(=O)Nc3cc(C(=O)Nc4ccc(S(=O)(=O)O)c5cc(S(=O)(=O)O)cc(S(=O)(=O)O)c45)ccc3C)c2)c1`: “inactive”.
